Data as given in paper PMC7862700, “An all-to-all approach to the identification of sequence-specific readers for epigenetic DNA modifications on cytosine”.

Tests used:
Test in all cases: DAPPL (digital affinity profiling via proximity ligation, sequencing); 10 mM Tris-HCl pH 7.5, 50 mM NaCl, 1 mM DTT, 4% glycerol, room temperature, 30 min; GST-TFs on glutathione beads, 16-mer random dsDNA library, 0.1% formaldehyde crosslink after washing; high values mean tight binding
Conditions in all cases: protein: recombinant; tags: N-terminal GST; dsDNA, one strand shown
[1] = molecular target: T1, FLI1 (Homo sapiens, UniProt Q01543 1-452)
T1 sequence: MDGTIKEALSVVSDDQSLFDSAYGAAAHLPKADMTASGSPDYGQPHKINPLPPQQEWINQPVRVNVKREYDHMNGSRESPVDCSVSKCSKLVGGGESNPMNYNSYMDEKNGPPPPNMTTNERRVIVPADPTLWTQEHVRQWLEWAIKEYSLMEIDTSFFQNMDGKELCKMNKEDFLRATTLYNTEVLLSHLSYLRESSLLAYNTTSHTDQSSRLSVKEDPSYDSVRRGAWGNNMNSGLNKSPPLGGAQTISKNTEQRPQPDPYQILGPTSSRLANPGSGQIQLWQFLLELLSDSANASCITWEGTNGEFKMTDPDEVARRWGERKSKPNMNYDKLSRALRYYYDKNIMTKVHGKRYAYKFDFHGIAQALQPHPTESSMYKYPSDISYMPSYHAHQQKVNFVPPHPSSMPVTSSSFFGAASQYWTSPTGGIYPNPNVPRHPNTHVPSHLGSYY
How it was run: (§1)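 GST fusions of human transcription factors were expressed in yeast and captured with glutathione beads. Once given DNA barcodes and pooled alongside a tag-only sample, they were incubated for 30 min at room temperature with 200 nmole of a random double-stranded 16-mer DNA library in Tris/NaCl/DTT/glycerol buffer, then washed, crosslinked (0.1% formaldehyde), proximity-ligated, PCR-amplified and sequenced on an Illumina NextSeq500. The binding signal of each hexamer is its read frequency for a factor divided by its frequency for the tag-only sample.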

[2] = molecular target: T2, ELK1 (Homo sapiens, UniProt P19419 1-428)
T2 sequence: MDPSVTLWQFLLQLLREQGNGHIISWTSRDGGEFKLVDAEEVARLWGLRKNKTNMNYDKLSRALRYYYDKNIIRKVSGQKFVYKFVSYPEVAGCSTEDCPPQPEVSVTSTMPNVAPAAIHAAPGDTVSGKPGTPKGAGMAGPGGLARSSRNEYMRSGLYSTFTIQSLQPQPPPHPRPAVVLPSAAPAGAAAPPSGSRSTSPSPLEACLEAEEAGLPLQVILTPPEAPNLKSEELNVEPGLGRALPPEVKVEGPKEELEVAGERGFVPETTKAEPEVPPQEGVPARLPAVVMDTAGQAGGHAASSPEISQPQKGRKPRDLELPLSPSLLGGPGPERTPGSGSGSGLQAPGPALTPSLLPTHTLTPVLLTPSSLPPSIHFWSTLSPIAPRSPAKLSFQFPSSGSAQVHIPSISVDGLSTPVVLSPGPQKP
How it was run: as §1

[3] = molecular target: T3, GABPA (Homo sapiens, UniProt Q06546 1-454)
T3 sequence: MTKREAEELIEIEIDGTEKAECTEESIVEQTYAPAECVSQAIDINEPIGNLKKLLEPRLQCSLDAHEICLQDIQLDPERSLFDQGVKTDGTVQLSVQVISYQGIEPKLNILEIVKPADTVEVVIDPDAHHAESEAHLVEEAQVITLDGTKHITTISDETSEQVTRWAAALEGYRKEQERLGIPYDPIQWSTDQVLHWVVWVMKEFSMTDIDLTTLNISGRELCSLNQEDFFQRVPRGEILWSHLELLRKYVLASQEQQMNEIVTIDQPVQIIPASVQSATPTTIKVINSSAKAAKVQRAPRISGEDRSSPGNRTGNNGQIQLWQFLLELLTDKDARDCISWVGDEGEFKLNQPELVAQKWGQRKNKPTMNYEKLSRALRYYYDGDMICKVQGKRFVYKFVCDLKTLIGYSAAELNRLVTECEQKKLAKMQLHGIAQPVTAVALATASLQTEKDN
How it was run: as §1

[4] = molecular target: T4, ERG (Homo sapiens, UniProt P11308 1-479)
T4 sequence: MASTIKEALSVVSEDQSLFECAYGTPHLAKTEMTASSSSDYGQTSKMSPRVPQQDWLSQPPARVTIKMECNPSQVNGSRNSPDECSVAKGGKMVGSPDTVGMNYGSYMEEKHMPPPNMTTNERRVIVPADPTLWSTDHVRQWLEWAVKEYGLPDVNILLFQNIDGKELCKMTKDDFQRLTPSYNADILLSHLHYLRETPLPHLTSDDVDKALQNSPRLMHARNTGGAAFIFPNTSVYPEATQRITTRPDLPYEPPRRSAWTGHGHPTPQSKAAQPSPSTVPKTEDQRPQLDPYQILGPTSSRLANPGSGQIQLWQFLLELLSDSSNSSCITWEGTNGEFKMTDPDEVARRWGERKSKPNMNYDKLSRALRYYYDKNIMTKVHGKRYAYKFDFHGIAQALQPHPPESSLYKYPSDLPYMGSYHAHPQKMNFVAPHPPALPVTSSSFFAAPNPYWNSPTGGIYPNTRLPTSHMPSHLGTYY
How it was run: as §1

[5] = molecular target: ELF1 (Homo sapiens, UniProt P32519 1-619)
How it was run: as §1

[6] = molecular target: T5, EHF (Homo sapiens, UniProt Q9NZC4 1-300)
T5 sequence: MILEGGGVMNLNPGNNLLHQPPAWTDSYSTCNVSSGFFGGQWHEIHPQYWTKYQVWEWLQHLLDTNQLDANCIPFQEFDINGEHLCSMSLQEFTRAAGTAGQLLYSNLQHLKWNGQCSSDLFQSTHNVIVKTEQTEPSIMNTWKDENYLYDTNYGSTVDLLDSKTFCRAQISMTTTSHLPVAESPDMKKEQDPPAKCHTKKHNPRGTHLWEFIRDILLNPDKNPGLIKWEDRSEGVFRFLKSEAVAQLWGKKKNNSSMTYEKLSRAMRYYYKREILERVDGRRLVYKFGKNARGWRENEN
How it was run: as §1

[7] = molecular target: SPI1 (Homo sapiens, UniProt P17947 1-270)
How it was run: as §1

[8] = molecular target: SPIB (Homo sapiens, UniProt Q01892 1-262)
How it was run: as §1

[9] = molecular target: T6, ELK3 (Homo sapiens, UniProt P41970 1-407)
T6 sequence: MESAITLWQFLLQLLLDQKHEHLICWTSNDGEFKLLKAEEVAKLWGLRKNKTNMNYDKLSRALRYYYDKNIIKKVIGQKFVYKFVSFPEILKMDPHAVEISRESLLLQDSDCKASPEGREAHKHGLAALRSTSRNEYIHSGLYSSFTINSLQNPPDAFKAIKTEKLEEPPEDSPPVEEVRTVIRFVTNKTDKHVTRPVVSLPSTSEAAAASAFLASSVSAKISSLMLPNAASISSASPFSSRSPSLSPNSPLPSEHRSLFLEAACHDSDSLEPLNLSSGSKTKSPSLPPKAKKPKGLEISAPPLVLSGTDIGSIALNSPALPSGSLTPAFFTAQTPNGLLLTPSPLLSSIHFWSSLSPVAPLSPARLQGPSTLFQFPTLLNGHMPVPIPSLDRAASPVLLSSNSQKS
How it was run: as §1

[10] = molecular target: T7, FEV (Homo sapiens, UniProt Q99581 1-238)
T7 sequence: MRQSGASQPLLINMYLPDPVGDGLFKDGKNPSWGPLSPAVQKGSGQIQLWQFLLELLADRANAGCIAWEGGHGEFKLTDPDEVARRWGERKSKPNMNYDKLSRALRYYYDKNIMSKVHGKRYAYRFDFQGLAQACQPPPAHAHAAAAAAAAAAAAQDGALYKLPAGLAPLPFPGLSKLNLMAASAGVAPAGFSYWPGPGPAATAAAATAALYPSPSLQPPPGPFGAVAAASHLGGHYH
How it was run: as §1

[11] = molecular target: ETV5 (Homo sapiens, UniProt P41161 1-510)
How it was run: as §1

[12] = molecular target: T8, SPIC (Homo sapiens, UniProt Q8N5J4 1-248)
T8 sequence: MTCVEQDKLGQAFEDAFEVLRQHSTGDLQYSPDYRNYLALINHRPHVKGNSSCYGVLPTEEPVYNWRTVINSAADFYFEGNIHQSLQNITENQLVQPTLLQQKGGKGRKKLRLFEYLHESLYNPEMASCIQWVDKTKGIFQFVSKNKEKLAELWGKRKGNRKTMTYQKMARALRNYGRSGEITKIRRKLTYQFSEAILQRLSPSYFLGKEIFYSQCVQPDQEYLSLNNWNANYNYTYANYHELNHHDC
How it was run: as §1

[13] = molecular target: ELF4 (Homo sapiens, UniProt Q99607 1-663)
How it was run: as §1

[14] = molecular target: T9, ELK4 (Homo sapiens, UniProt P28324-2 1-405)
T9 sequence: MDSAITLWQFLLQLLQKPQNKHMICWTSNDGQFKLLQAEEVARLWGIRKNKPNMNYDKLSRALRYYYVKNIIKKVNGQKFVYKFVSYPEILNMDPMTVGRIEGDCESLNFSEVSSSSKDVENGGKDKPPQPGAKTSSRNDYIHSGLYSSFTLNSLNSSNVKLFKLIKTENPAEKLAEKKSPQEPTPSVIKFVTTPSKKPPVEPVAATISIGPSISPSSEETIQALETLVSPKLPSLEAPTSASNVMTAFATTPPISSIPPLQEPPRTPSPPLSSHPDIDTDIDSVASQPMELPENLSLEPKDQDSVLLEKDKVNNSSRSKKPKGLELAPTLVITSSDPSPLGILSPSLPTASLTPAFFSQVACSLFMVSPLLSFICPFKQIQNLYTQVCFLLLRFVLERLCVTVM
How it was run: as §1

[15] = molecular target: T10, ETV2 (Homo sapiens, UniProt O00321 1-342)
T10 sequence: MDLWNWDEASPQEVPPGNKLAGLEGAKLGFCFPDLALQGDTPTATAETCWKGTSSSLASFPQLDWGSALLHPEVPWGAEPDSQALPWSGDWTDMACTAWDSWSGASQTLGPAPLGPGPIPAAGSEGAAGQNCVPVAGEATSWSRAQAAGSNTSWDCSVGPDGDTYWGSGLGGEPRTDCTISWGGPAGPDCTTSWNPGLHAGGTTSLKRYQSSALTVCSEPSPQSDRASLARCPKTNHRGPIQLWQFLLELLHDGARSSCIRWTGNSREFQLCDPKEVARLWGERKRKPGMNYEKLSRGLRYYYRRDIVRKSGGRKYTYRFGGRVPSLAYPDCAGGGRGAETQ
How it was run: as §1

[16] = molecular target: T11, ELF3 (Homo sapiens, UniProt P78545 1-371)
T11 sequence: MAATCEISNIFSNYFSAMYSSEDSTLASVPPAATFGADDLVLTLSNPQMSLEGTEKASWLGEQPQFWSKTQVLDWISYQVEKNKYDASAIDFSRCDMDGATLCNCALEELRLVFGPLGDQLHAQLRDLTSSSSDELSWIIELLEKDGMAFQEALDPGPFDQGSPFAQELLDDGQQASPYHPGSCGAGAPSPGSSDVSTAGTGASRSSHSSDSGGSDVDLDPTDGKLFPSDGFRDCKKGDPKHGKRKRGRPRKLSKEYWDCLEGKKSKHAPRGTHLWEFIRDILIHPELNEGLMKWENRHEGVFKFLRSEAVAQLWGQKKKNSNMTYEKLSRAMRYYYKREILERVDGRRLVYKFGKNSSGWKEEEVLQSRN
How it was run: as §1

[17] = molecular target: ETV1 (Homo sapiens, UniProt P50549 1-477)
How it was run: as §1

Chain of ETV5 (P41161 whole entry): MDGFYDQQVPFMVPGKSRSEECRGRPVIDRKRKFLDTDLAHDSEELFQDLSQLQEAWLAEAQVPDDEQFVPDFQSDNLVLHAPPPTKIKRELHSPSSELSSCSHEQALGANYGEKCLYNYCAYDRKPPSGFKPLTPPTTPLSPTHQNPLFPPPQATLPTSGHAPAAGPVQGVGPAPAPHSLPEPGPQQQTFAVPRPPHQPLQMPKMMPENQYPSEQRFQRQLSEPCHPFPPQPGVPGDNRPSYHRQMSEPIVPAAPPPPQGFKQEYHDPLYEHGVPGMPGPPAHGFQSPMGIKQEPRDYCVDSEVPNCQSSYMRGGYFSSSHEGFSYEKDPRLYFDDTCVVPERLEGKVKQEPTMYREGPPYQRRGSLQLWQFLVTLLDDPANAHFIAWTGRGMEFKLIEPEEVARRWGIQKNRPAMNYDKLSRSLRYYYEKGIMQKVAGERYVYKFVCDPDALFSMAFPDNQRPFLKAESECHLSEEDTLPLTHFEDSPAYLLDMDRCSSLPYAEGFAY
Chain of ETV1 (P50549 whole entry): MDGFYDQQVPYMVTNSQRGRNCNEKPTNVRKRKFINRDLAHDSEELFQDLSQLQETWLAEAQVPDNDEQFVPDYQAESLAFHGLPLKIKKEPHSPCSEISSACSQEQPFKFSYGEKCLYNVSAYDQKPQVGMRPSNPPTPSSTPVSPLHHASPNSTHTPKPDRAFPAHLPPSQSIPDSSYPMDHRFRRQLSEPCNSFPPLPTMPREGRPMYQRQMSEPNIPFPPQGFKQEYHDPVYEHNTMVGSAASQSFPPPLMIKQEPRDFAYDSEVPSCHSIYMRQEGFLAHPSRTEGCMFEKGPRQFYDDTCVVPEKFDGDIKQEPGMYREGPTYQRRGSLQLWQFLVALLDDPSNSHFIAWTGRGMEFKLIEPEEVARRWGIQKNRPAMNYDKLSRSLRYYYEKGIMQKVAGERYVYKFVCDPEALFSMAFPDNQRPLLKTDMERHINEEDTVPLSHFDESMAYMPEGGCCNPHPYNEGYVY
Chain of SPIB (Q01892 whole entry): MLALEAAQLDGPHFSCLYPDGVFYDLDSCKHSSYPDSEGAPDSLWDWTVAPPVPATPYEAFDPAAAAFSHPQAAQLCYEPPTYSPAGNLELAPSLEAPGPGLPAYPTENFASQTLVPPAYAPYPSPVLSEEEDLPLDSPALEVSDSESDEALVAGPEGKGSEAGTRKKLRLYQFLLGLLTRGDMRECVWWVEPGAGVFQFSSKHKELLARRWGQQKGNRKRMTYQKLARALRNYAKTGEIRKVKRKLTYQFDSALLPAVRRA
Chain of ELF4 (Q99607 whole entry): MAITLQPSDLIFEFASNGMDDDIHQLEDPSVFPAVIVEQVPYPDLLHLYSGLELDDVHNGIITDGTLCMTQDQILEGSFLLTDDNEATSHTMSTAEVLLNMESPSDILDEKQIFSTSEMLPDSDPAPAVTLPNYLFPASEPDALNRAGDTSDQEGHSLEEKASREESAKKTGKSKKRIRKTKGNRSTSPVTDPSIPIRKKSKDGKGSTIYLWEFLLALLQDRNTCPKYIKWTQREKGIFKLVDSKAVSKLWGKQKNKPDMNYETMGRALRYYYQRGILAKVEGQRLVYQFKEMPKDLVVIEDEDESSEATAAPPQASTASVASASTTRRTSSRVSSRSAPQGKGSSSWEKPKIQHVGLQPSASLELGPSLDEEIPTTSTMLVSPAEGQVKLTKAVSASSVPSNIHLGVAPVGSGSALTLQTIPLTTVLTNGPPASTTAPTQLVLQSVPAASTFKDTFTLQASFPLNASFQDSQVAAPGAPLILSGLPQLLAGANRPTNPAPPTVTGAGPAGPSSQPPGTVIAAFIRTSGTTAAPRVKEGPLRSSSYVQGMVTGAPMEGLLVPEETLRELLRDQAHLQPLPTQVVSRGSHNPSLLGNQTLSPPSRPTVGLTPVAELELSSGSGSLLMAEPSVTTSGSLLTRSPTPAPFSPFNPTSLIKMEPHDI
Chain of ELF1 (P32519 whole entry): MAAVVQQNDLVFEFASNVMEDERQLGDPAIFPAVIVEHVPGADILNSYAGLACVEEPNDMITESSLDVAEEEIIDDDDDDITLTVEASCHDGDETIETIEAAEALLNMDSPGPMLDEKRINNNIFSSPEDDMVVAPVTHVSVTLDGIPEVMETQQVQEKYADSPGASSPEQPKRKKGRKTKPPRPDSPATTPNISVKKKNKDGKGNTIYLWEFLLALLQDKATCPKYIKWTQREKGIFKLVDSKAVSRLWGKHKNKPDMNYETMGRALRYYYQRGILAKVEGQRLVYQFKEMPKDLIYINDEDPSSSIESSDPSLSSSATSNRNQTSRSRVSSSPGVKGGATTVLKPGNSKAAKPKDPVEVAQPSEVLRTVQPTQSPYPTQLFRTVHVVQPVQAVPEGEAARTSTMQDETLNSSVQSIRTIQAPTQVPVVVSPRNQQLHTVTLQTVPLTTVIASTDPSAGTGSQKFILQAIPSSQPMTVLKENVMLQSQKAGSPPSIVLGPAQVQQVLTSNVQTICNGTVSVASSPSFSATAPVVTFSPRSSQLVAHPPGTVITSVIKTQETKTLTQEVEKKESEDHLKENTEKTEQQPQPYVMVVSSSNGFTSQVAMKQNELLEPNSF

Sequence | binding signal [1] | binding signal [2] | binding signal [3] | binding signal [4] | binding signal [5] | binding signal [6] | binding signal [7] | binding signal [8] | binding signal [9] | binding signal [10] | binding signal [11] | binding signal [12] | binding signal [13] | binding signal [14] | binding signal [15] | binding signal [16] | binding signal [17]
ACTGCA | 1.1 fold enrichment (6-mer frequency, TF over GST control) | 1.17 fold enrichment (6-mer frequency, TF over GST control) | 1.05 fold enrichment (6-mer frequency, TF over GST control) | 1.09 fold enrichment (6-mer frequency, TF over GST control) | 1.19 fold enrichment (6-mer frequency, TF over GST control) | 1.12 fold enrichment (6-mer frequency, TF over GST control) | 1.27 fold enrichment (6-mer frequency, TF over GST control) | 1.15 fold enrichment (6-mer frequency, TF over GST control) | 1.11 fold enrichment (6-mer frequency, TF over GST control) | 1.18 fold enrichment (6-mer frequency, TF over GST control) | 1.2 fold enrichment (6-mer frequency, TF over GST control) | 1.34 fold enrichment (6-mer frequency, TF over GST control) | 1.09 fold enrichment (6-mer frequency, TF over GST control) | 1.25 fold enrichment (6-mer frequency, TF over GST control) | 1 fold enrichment (6-mer frequency, TF over GST control) | 1.08 fold enrichment (6-mer frequency, TF over GST control) | 1.01 fold enrichment (6-mer frequency, TF over GST control)
GAAACG | 1.17 fold enrichment (6-mer frequency, TF over GST control) | 1.26 fold enrichment (6-mer frequency, TF over GST control) | 1.2 fold enrichment (6-mer frequency, TF over GST control) | 1.38 fold enrichment (6-mer frequency, TF over GST control) | 1.18 fold enrichment (6-mer frequency, TF over GST control) | 1.19 fold enrichment (6-mer frequency, TF over GST control) | 1.17 fold enrichment (6-mer frequency, TF over GST control) | 1.25 fold enrichment (6-mer frequency, TF over GST control) | 1.27 fold enrichment (6-mer frequency, TF over GST control) | 1.36 fold enrichment (6-mer frequency, TF over GST control) | 1.21 fold enrichment (6-mer frequency, TF over GST control) | 1.19 fold enrichment (6-mer frequency, TF over GST control) | 1.14 fold enrichment (6-mer frequency, TF over GST control) | 1.05 fold enrichment (6-mer frequency, TF over GST control) | 1.28 fold enrichment (6-mer frequency, TF over GST control) | 1.27 fold enrichment (6-mer frequency, TF over GST control) | 1.29 fold enrichment (6-mer frequency, TF over GST control)
GCTTGG | 1.19 fold enrichment (6-mer frequency, TF over GST control) | 1.15 fold enrichment (6-mer frequency, TF over GST control) | 1.12 fold enrichment (6-mer frequency, TF over GST control) | 1.09 fold enrichment (6-mer frequency, TF over GST control) | 1.08 fold enrichment (6-mer frequency, TF over GST control) | 1.05 fold enrichment (6-mer frequency, TF over GST control) | 1.04 fold enrichment (6-mer frequency, TF over GST control) | 1.16 fold enrichment (6-mer frequency, TF over GST control) | 1.15 fold enrichment (6-mer frequency, TF over GST control) | 1.03 fold enrichment (6-mer frequency, TF over GST control) | 1.02 fold enrichment (6-mer frequency, TF over GST control) | 1.03 fold enrichment (6-mer frequency, TF over GST control) | 1.07 fold enrichment (6-mer frequency, TF over GST control) | 1.11 fold enrichment (6-mer frequency, TF over GST control) | 1.07 fold enrichment (6-mer frequency, TF over GST control) | 1.14 fold enrichment (6-mer frequency, TF over GST control) | 1.22 fold enrichment (6-mer frequency, TF over GST control)
